We go through one sequence from PMC7862700, “An all-to-all approach to the identification of sequence-specific readers for epigenetic DNA modifications on cytosine”.

Holding throughout (assay): DAPPL (digital affinity profiling via proximity ligation, sequencing); 10 mM Tris-HCl pH 7.5, 50 mM NaCl, 1 mM DTT, 4% glycerol, room temperature, 30 min; GST-TFs on glutathione beads, 16-mer random dsDNA library, 0.1% formaldehyde crosslink after washing; high values mean tight binding
One test concerns the target T1, FLI1 (Homo sapiens, UniProt Q01543 1-452).
T1 sequence: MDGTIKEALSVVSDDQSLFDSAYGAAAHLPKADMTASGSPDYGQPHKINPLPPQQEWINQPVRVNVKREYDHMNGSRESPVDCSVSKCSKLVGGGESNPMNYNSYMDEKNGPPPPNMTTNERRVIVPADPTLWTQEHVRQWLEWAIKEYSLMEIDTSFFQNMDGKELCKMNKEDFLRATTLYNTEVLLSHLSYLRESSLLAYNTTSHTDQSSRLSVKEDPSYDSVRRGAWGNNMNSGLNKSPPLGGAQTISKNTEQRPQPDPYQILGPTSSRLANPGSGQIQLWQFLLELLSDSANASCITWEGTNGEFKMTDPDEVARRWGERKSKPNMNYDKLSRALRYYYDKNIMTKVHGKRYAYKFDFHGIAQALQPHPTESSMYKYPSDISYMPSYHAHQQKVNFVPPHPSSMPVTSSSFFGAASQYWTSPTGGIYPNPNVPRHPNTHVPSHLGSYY
The conditions noted are these: protein: recombinant; tags: N-terminal GST; dsDNA, one strand shown. The procedure, abridged: (§1)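 Yeast served to express human transcription factors as GST fusions, which were then captured on glutathione beads and labelled with DNA barcodes. Pooled with a tag-only sample, they were incubated with 200 nmole of a 16-mer random double-stranded DNA library for 30 min at room temperature in Tris/NaCl/DTT/glycerol buffer, washed, crosslinked with 0.1% formaldehyde, ligated by proximity, amplified by PCR and sequenced. Dividing each hexamer's read frequency for a factor by its frequency for the tag-only sample gives the binding signal.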

For the next test, the target named is T2, ELK1 (Homo sapiens, UniProt P19419 1-428).
T2 sequence: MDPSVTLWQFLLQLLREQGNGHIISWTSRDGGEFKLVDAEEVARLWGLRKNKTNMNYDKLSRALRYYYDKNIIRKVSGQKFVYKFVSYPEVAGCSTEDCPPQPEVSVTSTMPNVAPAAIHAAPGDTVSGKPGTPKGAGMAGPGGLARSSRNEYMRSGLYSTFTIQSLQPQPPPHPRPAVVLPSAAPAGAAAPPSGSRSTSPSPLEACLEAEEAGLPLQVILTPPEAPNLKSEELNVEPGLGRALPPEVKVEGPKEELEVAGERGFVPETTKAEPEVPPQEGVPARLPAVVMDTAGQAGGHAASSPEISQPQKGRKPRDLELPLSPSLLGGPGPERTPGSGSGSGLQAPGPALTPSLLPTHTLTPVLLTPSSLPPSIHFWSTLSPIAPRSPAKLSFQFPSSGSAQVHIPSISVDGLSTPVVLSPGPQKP
The conditions noted are these: protein: recombinant; tags: N-terminal GST; dsDNA, one strand shown. In outline: as §1

For the next test, the target named is T3, GABPA (Homo sapiens, UniProt Q06546 1-454).
T3 sequence: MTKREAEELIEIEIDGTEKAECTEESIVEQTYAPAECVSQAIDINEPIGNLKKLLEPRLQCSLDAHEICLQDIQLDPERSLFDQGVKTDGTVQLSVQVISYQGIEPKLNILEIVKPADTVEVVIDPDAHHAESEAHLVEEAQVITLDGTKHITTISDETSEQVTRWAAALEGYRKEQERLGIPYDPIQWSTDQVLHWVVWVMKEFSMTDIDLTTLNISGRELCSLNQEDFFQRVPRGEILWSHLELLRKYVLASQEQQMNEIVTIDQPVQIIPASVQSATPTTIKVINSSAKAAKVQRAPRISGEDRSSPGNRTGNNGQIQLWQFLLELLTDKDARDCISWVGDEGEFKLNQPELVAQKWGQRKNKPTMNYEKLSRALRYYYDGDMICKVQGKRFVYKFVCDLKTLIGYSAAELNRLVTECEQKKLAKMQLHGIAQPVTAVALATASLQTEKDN
Conditions: protein: recombinant; tags: N-terminal GST; dsDNA, one strand shown. The procedure, abridged: as §1

A further test has as its target ELF1 (Homo sapiens, UniProt P32519 1-619). The conditions noted are these: protein: recombinant; tags: N-terminal GST; dsDNA, one strand shown. The procedure, abridged: as §1
The next test concerns the target ETV5 (Homo sapiens, UniProt P41161 1-510). The conditions noted are these: protein: recombinant; tags: N-terminal GST; dsDNA, one strand shown. In outline:
as §1

In the next test the target is HSF1 (Homo sapiens, UniProt Q00613 1-529). Conditions: protein: recombinant; tags: N-terminal GST; chain copies: 3; dsDNA, one strand shown. The procedure, abridged: as §1
For another test, the target named is T4, SPIC (Homo sapiens, UniProt Q8N5J4 1-248).
T4 sequence: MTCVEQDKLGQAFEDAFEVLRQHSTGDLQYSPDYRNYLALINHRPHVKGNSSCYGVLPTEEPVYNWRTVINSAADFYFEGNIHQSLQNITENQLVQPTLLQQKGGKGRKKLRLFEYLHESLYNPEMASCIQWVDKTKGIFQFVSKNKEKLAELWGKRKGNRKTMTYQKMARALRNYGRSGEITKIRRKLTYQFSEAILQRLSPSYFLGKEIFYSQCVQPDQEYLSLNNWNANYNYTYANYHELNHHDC
The conditions noted are these: protein: recombinant; tags: N-terminal GST; dsDNA, one strand shown. In outline: as §1

The target of another test is ELF4 (Homo sapiens, UniProt Q99607 1-663). The conditions noted are these: protein: recombinant; tags: N-terminal GST; dsDNA, one strand shown. In outline:
as §1

In another test the target is T5, ELK4 (Homo sapiens, UniProt P28324-2 1-405).
T5 sequence: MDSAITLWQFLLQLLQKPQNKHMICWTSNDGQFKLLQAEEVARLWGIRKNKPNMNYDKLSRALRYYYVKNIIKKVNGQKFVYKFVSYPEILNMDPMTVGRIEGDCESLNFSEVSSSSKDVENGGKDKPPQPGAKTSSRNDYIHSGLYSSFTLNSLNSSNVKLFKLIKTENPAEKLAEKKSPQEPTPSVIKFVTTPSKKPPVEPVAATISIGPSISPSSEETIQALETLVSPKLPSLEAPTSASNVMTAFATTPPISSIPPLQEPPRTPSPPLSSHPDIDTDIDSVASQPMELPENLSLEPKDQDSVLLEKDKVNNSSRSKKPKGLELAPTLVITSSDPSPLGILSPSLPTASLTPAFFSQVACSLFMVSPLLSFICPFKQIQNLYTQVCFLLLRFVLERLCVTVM
Conditions: protein: recombinant; tags: N-terminal GST; dsDNA, one strand shown. In outline: as §1

The target of the next test is T6, ETV2 (Homo sapiens, UniProt O00321 1-342).
T6 sequence: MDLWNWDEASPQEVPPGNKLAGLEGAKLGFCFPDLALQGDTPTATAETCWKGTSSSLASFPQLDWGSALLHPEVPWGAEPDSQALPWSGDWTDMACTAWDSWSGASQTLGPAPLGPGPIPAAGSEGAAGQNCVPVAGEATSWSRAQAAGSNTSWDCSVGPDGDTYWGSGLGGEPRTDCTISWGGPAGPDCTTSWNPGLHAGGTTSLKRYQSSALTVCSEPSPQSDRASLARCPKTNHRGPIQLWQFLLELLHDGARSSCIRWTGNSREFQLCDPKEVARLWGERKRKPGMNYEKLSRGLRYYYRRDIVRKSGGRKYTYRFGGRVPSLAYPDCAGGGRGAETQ
The conditions noted are these: protein: recombinant; tags: N-terminal GST; dsDNA, one strand shown. The procedure, abridged: as §1

A further test addresses ETV1 (Homo sapiens, UniProt P50549 1-477). The conditions noted are these: protein: recombinant; tags: N-terminal GST; dsDNA, one strand shown. In outline: as §1

Sequence of HSF1 (Q00613 whole entry): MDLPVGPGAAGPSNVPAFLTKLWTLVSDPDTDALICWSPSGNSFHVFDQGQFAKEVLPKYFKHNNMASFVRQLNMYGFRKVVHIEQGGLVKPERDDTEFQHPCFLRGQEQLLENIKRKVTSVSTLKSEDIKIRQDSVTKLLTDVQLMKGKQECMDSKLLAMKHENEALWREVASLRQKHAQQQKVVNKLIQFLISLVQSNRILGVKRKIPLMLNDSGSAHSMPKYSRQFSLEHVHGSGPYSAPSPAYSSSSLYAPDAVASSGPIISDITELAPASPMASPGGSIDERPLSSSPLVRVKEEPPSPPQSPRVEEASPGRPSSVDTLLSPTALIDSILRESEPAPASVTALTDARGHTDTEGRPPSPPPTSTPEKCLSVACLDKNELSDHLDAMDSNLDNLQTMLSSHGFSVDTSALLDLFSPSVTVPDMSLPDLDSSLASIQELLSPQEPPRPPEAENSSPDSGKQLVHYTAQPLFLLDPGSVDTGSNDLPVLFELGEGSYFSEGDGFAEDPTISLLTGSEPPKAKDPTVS
Sequence of ELF1 (P32519 whole entry): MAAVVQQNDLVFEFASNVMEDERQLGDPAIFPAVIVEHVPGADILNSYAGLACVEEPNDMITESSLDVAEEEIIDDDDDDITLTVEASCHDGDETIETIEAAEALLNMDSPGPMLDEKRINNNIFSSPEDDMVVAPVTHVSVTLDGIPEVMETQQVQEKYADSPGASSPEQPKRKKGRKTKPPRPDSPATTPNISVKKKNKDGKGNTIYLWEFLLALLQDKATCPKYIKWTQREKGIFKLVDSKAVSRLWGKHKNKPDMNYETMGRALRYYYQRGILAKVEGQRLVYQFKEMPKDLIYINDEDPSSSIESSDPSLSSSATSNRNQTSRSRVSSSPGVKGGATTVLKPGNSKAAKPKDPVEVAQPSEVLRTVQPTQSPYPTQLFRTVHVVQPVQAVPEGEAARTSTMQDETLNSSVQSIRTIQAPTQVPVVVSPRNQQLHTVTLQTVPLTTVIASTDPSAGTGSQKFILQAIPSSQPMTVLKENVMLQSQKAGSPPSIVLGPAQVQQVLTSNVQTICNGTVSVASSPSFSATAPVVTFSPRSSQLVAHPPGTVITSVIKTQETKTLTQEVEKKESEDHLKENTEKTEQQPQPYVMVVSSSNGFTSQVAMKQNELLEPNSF
Sequence of ELF4 (Q99607 whole entry): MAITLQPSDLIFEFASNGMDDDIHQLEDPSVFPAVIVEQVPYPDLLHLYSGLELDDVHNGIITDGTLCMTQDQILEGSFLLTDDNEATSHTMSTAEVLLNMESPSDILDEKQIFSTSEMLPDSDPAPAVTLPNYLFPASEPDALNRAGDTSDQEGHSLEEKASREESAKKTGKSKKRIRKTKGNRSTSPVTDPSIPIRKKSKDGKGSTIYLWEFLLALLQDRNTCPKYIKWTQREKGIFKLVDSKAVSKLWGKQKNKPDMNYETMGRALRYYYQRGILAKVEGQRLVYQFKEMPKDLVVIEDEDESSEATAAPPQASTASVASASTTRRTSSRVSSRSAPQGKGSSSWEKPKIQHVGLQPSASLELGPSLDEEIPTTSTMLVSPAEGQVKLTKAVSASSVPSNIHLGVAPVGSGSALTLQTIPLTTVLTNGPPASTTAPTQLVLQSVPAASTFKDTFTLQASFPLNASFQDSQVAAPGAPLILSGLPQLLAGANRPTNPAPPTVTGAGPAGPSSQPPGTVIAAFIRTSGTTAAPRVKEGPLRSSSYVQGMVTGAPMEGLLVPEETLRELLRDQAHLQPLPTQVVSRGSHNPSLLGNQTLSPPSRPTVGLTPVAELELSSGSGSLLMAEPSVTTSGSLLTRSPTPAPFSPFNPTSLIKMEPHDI
Sequence of ETV1 (P50549 whole entry): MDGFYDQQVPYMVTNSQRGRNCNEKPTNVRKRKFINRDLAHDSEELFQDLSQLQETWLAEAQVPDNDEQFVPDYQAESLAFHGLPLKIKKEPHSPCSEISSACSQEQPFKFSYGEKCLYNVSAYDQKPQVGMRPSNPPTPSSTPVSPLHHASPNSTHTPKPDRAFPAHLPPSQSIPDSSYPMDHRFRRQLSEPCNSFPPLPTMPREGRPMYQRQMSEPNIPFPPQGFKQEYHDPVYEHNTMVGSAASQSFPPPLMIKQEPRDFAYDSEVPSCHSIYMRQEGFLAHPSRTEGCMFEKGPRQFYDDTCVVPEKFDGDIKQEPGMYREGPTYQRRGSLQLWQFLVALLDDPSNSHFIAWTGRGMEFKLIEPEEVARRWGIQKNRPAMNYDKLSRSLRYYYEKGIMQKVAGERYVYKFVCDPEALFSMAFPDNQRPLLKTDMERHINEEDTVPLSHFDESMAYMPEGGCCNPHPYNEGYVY
Sequence of ETV5 (P41161 whole entry): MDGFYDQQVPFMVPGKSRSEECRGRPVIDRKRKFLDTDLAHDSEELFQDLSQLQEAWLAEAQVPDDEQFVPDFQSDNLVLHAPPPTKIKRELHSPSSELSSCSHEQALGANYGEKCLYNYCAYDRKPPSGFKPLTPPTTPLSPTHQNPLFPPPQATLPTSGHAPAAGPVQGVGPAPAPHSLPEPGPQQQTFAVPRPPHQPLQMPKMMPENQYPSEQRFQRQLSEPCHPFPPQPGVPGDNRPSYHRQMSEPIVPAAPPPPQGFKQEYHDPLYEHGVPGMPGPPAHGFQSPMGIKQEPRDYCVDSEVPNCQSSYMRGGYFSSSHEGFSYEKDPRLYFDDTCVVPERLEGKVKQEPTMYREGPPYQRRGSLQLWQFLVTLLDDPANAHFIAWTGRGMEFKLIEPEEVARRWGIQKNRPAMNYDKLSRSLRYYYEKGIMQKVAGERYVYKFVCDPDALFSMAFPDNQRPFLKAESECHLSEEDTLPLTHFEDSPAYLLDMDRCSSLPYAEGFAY

With GAATAC, the binding signal was 1.1 fold enrichment (6-mer frequency, TF over GST control) with FLI1; 1.1 fold enrichment (6-mer frequency, TF over GST control) in the test with ELK1; 1.11 fold enrichment (6-mer frequency, TF over GST control) with GABPA; 1.08 fold enrichment (6-mer frequency, TF over GST control) in the test with ELF1; 1.01 fold enrichment (6-mer frequency, TF over GST control) in the test with ETV5; 1.16 fold enrichment (6-mer frequency, TF over GST control) with HSF1. The binding signal with SPIC is 1.06 fold enrichment (6-mer frequency, TF over GST control); in the test with ELF4 it was 1.01 fold enrichment (6-mer frequency, TF over GST control); in the test with ELK4 it was 1.05 fold enrichment (6-mer frequency, TF over GST control); with ETV2 it was 1.05 fold enrichment (6-mer frequency, TF over GST control); in the test with ETV1, 1.09 fold enrichment (6-mer frequency, TF over GST control).
